Bioassay records: PubChem, National Center for Advancing Translational Sciences (NCATS)
HCMV antiviral: qHTS Assay for inhibitors of the human cytomegalovirus (HCMV) | HFF cells, HCMV-luciferase reporter, 72 h; stronger effect = lower value | activity change, negative = inhibition, % at 57.5 µM | 410,000 tested, 4.5% active | AID 1259415, 2018; in the data active = activity change below about -60%; inconclusive = no clear call, values can overlap the other calls; inactive = above about -39%
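Human foreskin fibroblasts infected with luciferase-reporter HCMV at MOI 1 PFU/cell, compounds at two doses. Luciferase measured 72 h post infection; normalized to buffer-only basal and Salinomycin (10uM) controls.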
HCV inhibitor: qHTS Assay for Inhibitors of Hepatitis C Virus (HCV). Huh7.5.1 HCVcc-Cre infection, luciferase reporter, 44 h. Potency, µM (top dose mostly 41.8 µM), inactives show at the top dose activity change, negative = inhibition, actives largely listed as inhibitors. 340,000 tested, 3.4% active; active = well fitted inhibition curve with a large enough effect; inconclusive = small, poorly fitted or top-dose-only effect, or another doubt; inactive = no such curve, though single readings can be large or run the other way; also: potency is read from the fitted curve at half-maximal effect
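A cell-based infection assay in which seeded cells (1,000 per well) receive test compound after 4 h, are inoculated with HCVcc-Cre at approximately 0.5 moi, and are incubated 44 h before luminescence detection.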
Vaccinia mCherry: qHTS for Stage-Specific Inhibitors of Vaccinia Orthopoxvirus: mCherry Reporter Primary qHTS. Potency, µM (series often up to 36.5 µM), for the others: at the highest dose activity change, negative = inhibition, most hits filed as inhibitors. Vaccinia virus mCherry reporter infection, fluorescence. 310,000 tested, 0.63% active; calls by dose curve; tested in A549 cells; also: potency is read from the fitted curve at half-maximal effect; nearly all actives have a fitted effect of over 35% in size
Vaccinia Venus: qHTS for Stage-Specific Inhibitors of Vaccinia Orthopoxvirus: Venus Reporter Primary qHTS. Vaccinia virus Venus reporter expression, fluorescence. Potency, µM (doses to about 36.5 µM), inactives show at the top dose activity change, negative = inhibition, most hits filed as inhibitors. 330,000 tested, 0.46% active; calls by dose curve; tested in A549 cells; also: potency is read from the fitted curve at half-maximal effect; nearly all actives have a fitted effect of over 30% in size
FMDV antiviral: High Throughput Screening for Foot and Mouth Disease Virus Antivirals. FMDV antiviral cell-based qHTS. Potency, µM (series often up to 57.9 µM), for inactives: at the highest dose activity change, negative = inhibition, usual class: inhibitors. 410,000 tested, 1.2% active. AID 1159524, 2015; calls by dose curve; tested in HEK293T cells; also: read-out not given here; potency is read from the fitted curve at half-maximal effect; nearly all actives have a fitted effect of over 45% in size
* marks the source's active call; other numbers are inactive results; i = inactive; ? = inconclusive; · = no result given; [ ] = another dose, or the depositor's remark. Shown are actives, neighbours in structure and some others; about 7.3% of the full set was active somewhere. % is scaled to controls: 0 for no effect and ±100 for the full control effect.

SMILES | HCMV antiviral | HCV inhibitor | Vaccinia mCherry | Vaccinia Venus | FMDV antiviral
O=c1c2c(-c3cccs3)csc2ncn1-c1ccccc1 | -9.5 | ? | · | -19.3% | -20.3%
COc1ccc(Nc2cc(Cl)nc(N)n2)cc1OC | 17.9 | -21.8% | i | -10.1% | 0.1%
O=C(Nc1ccc(Br)cc1)c1cc(Br)cc(Br)c1O | -99.1* | · | · | · | ·
Cc1nc(-c2ccc(NC(=O)c3ccccc3)cc2)cs1 | ? | 11.2µM* | · | · | -41.6%
CC(C)(C)OC(=O)N1CCCC(C(=O)Nc2ccc(C(=O)NC3CC3)cc2)C1 (centres undefined) | 3.4 | -12.9%[8.37 µM] | 5.6% | 6.0% | -7.1%
O=[N+]([O-])c1cc(Cl)cc2c1nc(NCCO)c1ccccc12 | -94.9* | 2µM* | 0.891µM* | ? | -7.2%
COc1cc(/C=C/C(=O)c2ccc3c(c2)OCO3)cc(OC)c1OC | · | ? | · | · | 22.4µM*
CC(=O)c1cccc(NC(=O)c2sc3nc4n(c(=O)c3c2C)CCCC4)c1 | -3.4 | -28.6% | -6.0% | -11.8% | 19.7%
C=CCN1C(=O)c2ccc(C(=O)OCC(=O)N(CC)c3c(N)n(Cc4ccccc4)c(=O)[nH]c3=O)cc2C1=O | 0.0 | 14.4% | · | · | -15.1%
Cc1cccc(-n2ncc3c2CCCC3NC(=O)CN2CCOC2=O)c1C (centres undefined) | -4.2 | 13.3% | · | · | -24.6%
CCOc1ccccc1NC(=O)c1ccc(OCC)c([N+](=O)[O-])c1 | -65.0* | -23.7% | i | -9.9% | -21.6%
CCOc1ccccc1NC(=O)C1CCN(c2nc(-c3ccc(OC)cc3)no2)CC1 | 8.8 | -6.7% | i | -22.0% | ?
COc1ccc(C(=O)c2cnc3ccccc3c2-c2ccccc2)cc1 | ? | 12.6µM* | · | · | ?
CCCCc1nnc2c(N(C)S(=O)(=O)c3ccc(C)cc3)nc3ccccc3n12 | 21.3 | 7.9% | i | -14.3% | -7.4%
COc1ccccc1NS(=O)(=O)c1cc(NC(=S)Nc2cc(C)cc(C)c2)ccc1Cl | -82.1* | ? | -27.8% | -15.1% | ?
CCOC(=O)[C@H]1[C@H]2COc3ccc(OC)cc3[C@@H]2N2C(=O)c3ccccc3NC(=O)[C@@]12C | -80.0* | ? | i | -18.4% | -4.3%
CCCNC(=O)C1(C)CCCN(Cc2ccccc2F)C1 (centres undefined) | -8.4 | · | -19.7% | 3.3% | -14.0%
COc1ccccc1N1CCN(CC(O)COc2ccc(C)cc2C(C)(C)C)CC1 (centres undefined) | -66.9* | · | -28.9% | -19.6% | -30.0%
CCOC(=O)C1=C[C@@H](CC)N(S(=O)(=O)c2ccc(C)cc2)[C@H]1c1cccs1 | ? | · | i | -22.5% | ?
CC(C)(C)c1ccc(C(=O)Nc2nc3nc(-c4ccccc4)cc(=O)n3[nH]2)cc1 | 18.2 | · | -6.6%[7.34 µM] | -2.4%[7.34 µM] | -5.6%
O=C(N1CCN(c2ccccc2)CC1)C12CC3CC(CC(C3)C1)C2 | ? | 6.8% | -0.9% | -18.4% | ?
N#CCCCc1cn(-c2nc3ccccc3s2)nn1 | 55.8 | · | -9.4% | 2.5% | 23.8%
CC(C)(C)C1CCC2(CC1)CC(=O)c1ccccc1O2 (centres undefined) | -60.5* | 9.2% | i | -11.6% | -7.3%
Cc1cc2cc(CCNC(=O)CCCc3ccccc3)c(=O)[nH]c2cc1C | 17.4 | -9.4% | · | · | -16.9%
CCC(=O)N1CCc2cc(CNS(=O)(=O)c3c(C)cc(C)cc3C)ccc21 | -35.3 | · | -10.1% | -7.8% | 3.8%
SMILES | HCMV antiviral | HCV inhibitor | Vaccinia mCherry | Vaccinia Venus | FMDV antiviral
Cc1c(NC(=O)C(C)Sc2nc(N)cc(=O)[nH]2)c(=O)n(-c2ccccc2)n1C (centres undefined) | -62.6* | 8.0% | · | · | -15.4%
Cc1cccc(-c2nc3ccccc3c(=O)n2NC(=O)c2cccnc2Cl)c1 | -68.7* | -4.3% | · | · | -18.5%
Cn1cc(S(=O)(=O)N2CCc3ccccc32)cc1C(=O)Nc1ccc(Cl)cc1 | -12.5 | ? | -21.1% | ? | 28.2µM*
O=C(Cc1nc(-c2ccc([N+](=O)[O-])cc2)cs1)Nc1ccccc1 | -91.9* | -14.3% | · | · | ?
Cn1cnc(S(=O)(=O)N2CCC(C(=O)Nc3ccc(OC(F)(F)F)cc3)CC2)c1 | -60.2* | · | i | -20.1% | -12.7%
C=CCOC1=CS(=O)(=O)N(Cc2ccc(Br)cc2)c2ccc(Br)cc21 | 16.5 | 20µM* | ? | -14.6% | -21.9%
Cc1ccc(C(C)C)c(OCC(=O)Nc2sc3c(c2C#N)CC(C)(C)NC3(C)C)c1 | · | ? | i | -10.3% | ?
COc1ccccc1CNc1ncnc2sccc12 | -75.9* | ? | i | -5.6% | -27.5%
COc1cc(C2CC(=O)c3cnc(N4CCN(Cc5ccccc5)CC4)nc3C2)cc(OC)c1OC (centres undefined) | 38.4 | ? | ? | -13.9% | 15.8µM*
O=C(NCCCN1CCN(c2ccccc2)CC1)c1nnc(Cc2ccc(F)cc2)o1 | -11.4 | · | -3.6% | -5.6% | -28.8%
CCCCOc1ccc(Cl)cc1Nc1nc(NCCO)nc(N2CCCC2)n1 | -37.2 | · | · | · | -28.5%
COc1ccc(Cl)cc1C(=O)Nc1ccc(S(=O)(=O)N2CCCC2)cc1 | -101.5* | 10.8% | -8.1% | -6.7% | -20.2%
Cc1ccc(C)c(C(=O)CSc2nnnn2C(C)C)c1 | 86.0 | ? | · | · | 32.1%
Cc1ccc(-c2nc3ccccc3[nH]2)cc1NC(=O)COc1ccccc1[N+](=O)[O-] | -87.6* | · | -20.6%[7.34 µM] | -13.2%[7.34 µM] | 0.0%
C/C(CC(c1ccccc1)c1c(O)c2ccccc2oc1=O)=N\NC(N)=S (centres undefined) | 47.9 | 2.0% | 3.98µM* | 7.94µM* | -5.6%
Cc1ccc(S(=O)(=O)NCC2CCC(C(=O)NC3CCCCC3)CC2)cc1 (centres undefined) | 26.8 | 11.1% | i | -15.5% | -4.7%
Cc1ccc(N(CC(=O)Nc2ccc(Br)c(C)c2)S(=O)(=O)c2c(C)[nH]c(=O)[nH]c2=O)cc1 | -29.7 | 5.9% | i | -16.3% | -12.4%
COCCOC(=O)N1CCCCC1c1cc(C(=O)NCc2ccc(Cl)c(Cl)c2)no1 (centres undefined) | -6.1 | · | i | -11.8% | 1.9%
NNC(=O)C(Cc1c[nH]c2ccccc12)NC(=O)c1ccccc1 (centres undefined) | 43.9 | 5.2% | i | -3.4% | 11.9%
CCOC(=O)c1c(NC(C)=O)sc2c1CCC(C=O)=C2Sc1ccccc1 | 108.6 | 2.82µM* | ? | -19.4% | ?
Cc1ccc(C2C3=C(CC(C)(C)CC3=O)OC3=C2C(=O)CC(C)(C)C3)cc1 | -19.8 | 11.3% | -0.4% | -13.4% | 2.4%
CCc1ccc2nc(N(CCCN(C)C)C(=O)c3ccc(S(=O)(=O)N4CCc5ccccc5C4)cc3)sc2c1 | -61.6* | ? | -9.9% | -22.8% | -17.7%
Cc1ccc(NC(=O)c2cc(-c3ccc4c(c3)OCO4)on2)cc1 | ? | -6.4% | -7.1% | -0.7% | 9.5%
Cc1noc(/C=C/N(C)C)c1S(=O)(=O)N1CCN(c2ccccc2)CC1 | -86.1* | ? | -6.5% | -11.0% | -25.6%
COc1ccc(-c2c3c(nc4sc(C(=O)Nc5cc(C)on5)c(N)c24)CCC3)cc1 | ? | ? | -15.4% | -4.9% | ·
CN(C)/C=C1/N=C(c2ccccc2)OC1=O | 0.6 | -10.0% | · | -2.5% | 12.2%
